Experimental data as given in article PMC4336329 (PLoS ONE, 2015).
About 14,000 (4.5%) of roughly 310,000 compounds showed an effect of 50% or more. Effects have a minus sign here. The entries come from a sample that favours strong results as a whole.

biological target: human ether-à-go-go-related gene (hERG) potassium channel (human, UniProt Q12809); assay: primary screen, population patch clamp on CHO cells stably expressing hERG; higher = less effect of the substance
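Also: peak tail current of the secondary pulse compared with the same well before compound.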

human ether-à-go-go-related gene (hERG) potassium channel, sequence (Q12809 whole entry, looked up): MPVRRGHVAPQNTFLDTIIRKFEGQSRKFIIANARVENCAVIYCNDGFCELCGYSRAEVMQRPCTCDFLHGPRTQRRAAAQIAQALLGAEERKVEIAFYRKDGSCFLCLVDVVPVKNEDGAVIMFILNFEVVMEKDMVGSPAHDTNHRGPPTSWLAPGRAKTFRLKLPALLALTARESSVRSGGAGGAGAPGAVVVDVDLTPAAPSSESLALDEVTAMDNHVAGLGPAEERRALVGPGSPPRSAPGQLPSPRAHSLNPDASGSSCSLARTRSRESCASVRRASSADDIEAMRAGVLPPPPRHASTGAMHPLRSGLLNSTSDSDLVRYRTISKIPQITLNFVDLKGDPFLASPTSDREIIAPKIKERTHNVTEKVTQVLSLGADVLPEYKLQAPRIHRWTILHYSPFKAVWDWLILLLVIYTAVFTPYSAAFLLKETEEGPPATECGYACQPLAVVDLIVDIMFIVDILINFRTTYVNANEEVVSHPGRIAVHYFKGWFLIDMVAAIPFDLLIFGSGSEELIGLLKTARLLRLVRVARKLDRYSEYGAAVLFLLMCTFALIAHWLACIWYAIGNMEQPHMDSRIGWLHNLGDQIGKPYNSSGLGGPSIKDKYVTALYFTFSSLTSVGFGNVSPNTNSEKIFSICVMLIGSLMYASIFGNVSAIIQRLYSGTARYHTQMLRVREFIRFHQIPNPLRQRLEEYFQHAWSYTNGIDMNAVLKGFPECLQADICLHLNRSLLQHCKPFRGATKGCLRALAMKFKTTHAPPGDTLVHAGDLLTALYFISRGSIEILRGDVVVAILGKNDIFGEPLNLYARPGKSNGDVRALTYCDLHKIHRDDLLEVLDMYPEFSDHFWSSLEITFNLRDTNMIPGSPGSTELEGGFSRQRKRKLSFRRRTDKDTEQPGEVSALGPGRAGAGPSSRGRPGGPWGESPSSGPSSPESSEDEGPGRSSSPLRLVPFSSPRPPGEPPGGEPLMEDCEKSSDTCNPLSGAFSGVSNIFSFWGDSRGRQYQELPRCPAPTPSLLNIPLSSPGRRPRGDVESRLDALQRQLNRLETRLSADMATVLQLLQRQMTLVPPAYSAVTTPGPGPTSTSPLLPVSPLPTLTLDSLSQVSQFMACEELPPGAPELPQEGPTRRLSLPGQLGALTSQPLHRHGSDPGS

| Structure (SMILES) | hERG current change (%, negative = inhibition) at 10uM |
| --- | --- |
| CCOc1ccc(Cl)cc1CNCCCSc1ncccn1 | -37.3% |
| OCCOc1ccc(CN2CCN(CCCc3ccccc3)C(CCO)C2)cc1 (stereo not drawn) | -63.3% |
| Cc1cc(NC(=O)C(Cl)c2ccccc2)no1 (stereo not drawn) | -0.0237% |
| CN1c2ccccc2C(O)=C(C(=S)Nc2ccccc2)S1(=O)=O | 22.7% |
| Cc1cccn2c(=O)c3cc(C(=O)NC4CCCC4)c(=N)n(C4CCCC4)c3nc12 | -79.2% |
| CCOc1ccc(NC(=O)C(C)Sc2nccn2C)cc1 (stereo not drawn) | 6.78% |
| COc1ccc(-c2ccc(=O)n(CC(=O)Nc3nnc(C(C)C)s3)n2)cc1OC | 11.9% |
| O=C(CCNC(=O)c1ccc(Br)cc1)Nc1cccc(S(=O)(=O)N2CCCC2)c1 | -32.7% |
| CN(Cc1nc2ccccc2c(=O)[nH]1)Cc1cc(=O)oc2ccc3ccccc3c12 | -10.1% |
| Cc1cc(C(=O)N2CCN(c3ccc(F)cc3)CC2)on1 | -14.5% |
| Cc1cccc(CSc2nc3ccncc3n2CC(=O)Nc2cc(C)cc(C)c2)c1 | 9.09% |
| COc1ccc(CNC(=O)CCc2nnc3ccc(N4CCC5(CC4)OCCO5)nn23)cc1 | 15.1% |
| COc1ccccc1C(=O)Nc1ccccc1N1CCOCC1 | -6.98% |
| CCOc1cc(C=O)cc(Br)c1OCC(=O)NCCc1ccccc1 | -81.7% |
| O=c1cccccc1NCc1ccccc1 | -17.3% |
| CCOC(=O)C1(Cc2ccc(OC)cc2)CCN(C(=O)c2cccc3nccnc23)CC1 | -31.4% |
| COc1cc(Br)cc(CN2CCN(C=O)CC2)c1O | -2.6% |
| O=C(CCCNC(=O)/C(=C/c1ccc(F)cc1)NC(=O)c1ccccc1)OCc1ccccc1 | -64.3% |
| O=C(c1ccccc1)N1CCN(c2ccccc2F)CC1 | 10.1% |
| O=S(=O)(NC(=S)NC1CCCCC1)c1ccc(Br)cc1 | 9.58% |
| Nc1c2c(nc3ccc(Br)cc13)N(Cc1ccccc1)CC2 | -43.5% |
| COc1cccc(NC(=O)C(Cc2ccccc2)n2cccc2)c1 (stereo not drawn) | -17% |
| COC(=O)C(NS(=O)(=O)c1ccc(NC(C)=O)cc1)C(C)C (stereo not drawn) | -0.58% |
| COc1ccc(CNCCNC(=O)c2nonc2N)cc1OC.Cl | -24.8% |

| Structure (SMILES) | hERG current change (%, negative = inhibition) at 10uM |
| --- | --- |
| CC1(C)CC2CC(C)(CN2S(=O)(=O)c2cccc(C(=O)OCC(=O)NC(N)=O)c2)C1 (stereo not drawn) | -57.1% |
| COc1ccccc1C(=O)N/C(=C/c1ccc(Br)cc1)C(=O)N1CCCC1 | -48.9% |
| CCn1cnc2cc(NCc3ccccc3Cl)ccc21 | -52.1% |
| CC(C)c1ccc(OCCCCN2CCCCC2)cc1.O=C(O)C(=O)O | -58.8% |
| Cc1nn(-c2ccccc2)c2c1C1(C(=O)Nc3ccccc31)N1C(=N2)Sc2ccccc21 (stereo not drawn) | 0.952% |
| O=C(CN1CCCCCC1)N/N=C/c1cccc(Cl)c1 | -37.5% |
| COc1cccc(OC)c1C(=O)OCC(=O)NCC(C)C | 24.7% |
| CC(C)c1csc(CN2CCN(Cc3ccccc3)C(CCO)C2)n1 (stereo not drawn) | -26.3% |
| CCCNC(=O)c1cc(S(=O)(=O)N2CCc3ccccc32)cn1C | -0.715% |
| CCN(CC(=O)NCc1cccs1)C(=O)c1cccc(S(=O)(=O)NC)c1 | -12.2% |
| CCN1CCN(CC(=O)Nc2ccc(OC(F)(F)F)cc2)CC1.Cl | -69.1% |
| COc1ccc(S(=O)(=O)NCC(c2cccnc2)N2CCN(C)CC2)cc1OC (stereo not drawn) | 10.7% |
| Cc1cc(NC(=O)CSc2nc3ccsc3c(=O)n2NC(=O)c2ccccc2)no1 | -1.69% |
| CC(C)C(NC(=O)c1ccco1)C(=O)NCC(c1ccco1)N(C)C (stereo not drawn) | 12.5% |
| Cc1ccccc1CNC(=O)Cn1cnc(S(=O)(=O)N2CCCC2)c1 | 6.06% |
| COc1ccccc1NC(=O)C(C)OC(=O)Cc1n[nH]c(=O)c2ccccc12 (stereo not drawn) | 9.99% |
| O=S(=O)(NCC(c1ccccc1)N1CCC(O)CC1)c1ccc(Cl)cc1 (stereo not drawn) | -19.6% |
| CNC(=O)c1cc2cc(Cc3ccccc3Cl)ccc2oc1=O | 1.75% |
| Cc1cc(C)cc(NC(=O)CSc2ccc(-c3ccccn3)nn2)c1 | 8.61% |
| O=C(c1cccn2c(=O)c3ccccc3nc12)N1CCN(c2ccccn2)CC1 | -53% |
| CCCC1=NN2C(=N)/C(=C\c3cc(C)n(-c4cc(C)cc(C)c4)c3C)C(=O)N=C2S1 | -10.4% |
| CCCNc1c(NS(=O)(=O)c2ccc(C3CCCCC3)cc2)c(=O)oc2ccccc12 | 21.9% |
| Cc1ccccc1CN1CCN(CC2CC2)CC1CCO (stereo not drawn) | -4.79% |
| O=C(Nc1c(C(=O)N2CCN(c3ccccn3)CC2)oc2ccccc12)c1cccc([N+](=O)[O-])c1 | -48.8% |

| Structure (SMILES) | hERG current change (%, negative = inhibition) at 10uM |
| --- | --- |
| Cc1ccc(/C=C2\SC(N3CCCCC3)=NC2=O)cc1 | 0.193% |
| CCOC(=O)c1[nH]c2ccc(OC)cc2c1NC(=O)CN1CCc2ccccc2C1 | -12.4% |
| CC(=O)CSc1ncnc2c1cnn2-c1ccccc1 | 12.6% |
| COc1ccc(OC)c(NC(=O)COC(=O)c2ccc(S(=O)(=O)N3CCOCC3)cc2)c1 | -15.3% |
| Cc1cc(Cl)ccc1OCC(=O)NC1CCCC1 | -22.2% |
| COc1ccccc1N(CC(O)CN1CCCC1)S(=O)(=O)c1ccccc1 (stereo not drawn) | -4.48% |
| CCN1CCCC1CNC(=O)C(=O)Nc1ccc(OC)cc1 (stereo not drawn) | -5.95% |
| COCCn1c(-c2ccco2)nc2nc3ccccc3nc21 | 2.99% |
| C=CCNCCCOc1ccc(Cl)cc1Br.O=C(O)C(=O)O | -42.6% |
| O=C(O)C(=O)O.c1ccc(-c2ccccc2OCCOCCN2CCCCC2)cc1 | -44.7% |
| O=C(CCSc1ccc(Cl)cc1)N1CCN(c2ncccn2)CC1 | -60.6% |
| CCOC(=O)c1oc2cccc(O)c2c1C | -7.22% |
| Cc1nnc(SCC(=O)N/N=C/c2ccc(-c3ccc(C)c(Cl)c3)o2)s1 | -1.51% |
| Cc1csc(NC(=O)c2ccccc2C(=O)O)n1 | -0.365% |
| CC(O)CN(Cc1ccc(Cl)cc1)CC(C)O (stereo not drawn) | 7.61% |
| CCCCc1ccc(N=N/C(C(=O)Nc2cc(OC)c(NC(C)=O)cc2OC)=C(/C)O)cc1 | 14.2% |
| O=C(COC(=O)c1cccc(S(=O)(=O)N2CCOCC2)c1)Nc1ccc(Cl)cn1 | -61.1% |
| Cc1cc(C(=O)N2CCCC(N3CCN(c4ccccc4C)CC3)C2)n(C)n1 (stereo not drawn) | -88.8% |
| Cc1ccc(NC(=O)CCS(=O)(=O)c2cccc3nonc23)c(Br)c1 | 6.97% |
| Cn1c(SCc2ccc([N+](=O)[O-])cc2)nnc1-c1ccncc1 | -52% |
| N#C/C(=C(\O)Cc1ccccc1)c1nc2ccccc2[nH]1 | 15.6% |
| CCCCCCCCCCCCCCCC[N+](C)(C)CCN(Cc1ccc(OC)cc1)c1ncccn1.[Br-] | -75% |
| CSCCC1NC2(C(=O)Nc3ccc(Cl)cc32)[C@@H]2C(=O)N(C3CCCC3)C(=O)[C@H]12 (stereo partly drawn) | -8.3% |
| COc1ccc(NS(=O)(=O)c2ccc(C)c(C(=O)NC3CCN(Cc4ccccc4)CC3)c2)cc1 | -51.1% |

| Structure (SMILES) | hERG current change (%, negative = inhibition) at 10uM |
| --- | --- |
| COCC1CCCCN1C(=O)C1CCN(c2nc(-c3ccccc3)nc3c2CCC3)CC1 (stereo not drawn) | -29.2% |
| CN(Cc1ncc[nH]1)Cc1cn(-c2ccccc2)nc1-c1ccc2c(c1)OCO2 | -60.1% |
| COc1ccc(C(=O)Nc2ccnn2C2CCN(Cc3ccc4nonc4c3)CC2)cc1 | -43.1% |
| COc1ccc(C2CC(c3cccs3)=NN2C(=O)CSc2nnc(N)s2)cc1OC (stereo not drawn) | -4.6% |
| CCN(CC)CCNc1nc(-c2ccc(OC)cc2)c(-c2ccc(OC)cc2)s1 | -52.6% |
| COc1ccc(CCC(=O)Nc2cc(Cl)ccc2N2CCN(C)CC2)cc1 | -50.1% |
| c1cnc2ccc(-c3ccc4ncccc4c3)cc2c1 | -5.61% |
| COc1ccc(-c2nn(-c3ccccc3)cc2CN2CCCO2)c(F)c1 | 3.95% |
| COc1ccc(C2c3ccc(O)cc3Oc3ncn4nc(-c5cccnc5)nc4c32)cc1OC (stereo not drawn) | -56.9% |
| COc1ccc(N2C(=O)CC(N3CCN(c4ccc(C(=O)c5cccnc5)cc4)CC3)C2=O)cc1 (stereo not drawn) | -48.2% |
| Cc1cc(C)n(CC(O)Cn2ccc3ccccc32)n1 (stereo not drawn) | -12.5% |
| COc1ccc(OCC2CNC(=O)O2)cc1 (stereo not drawn) | -26.2% |
| O=C(NCc1ccc(F)cc1)c1c2c(nc3ccccc13)CCN(Cc1ccccc1)C2 | -22.2% |
| O=c1c2ccccc2nnn1-c1ccc(Br)cc1 | 12% |
| CCn1c(SCc2cccc(C)c2)nnc1-c1ccccc1 | -32.9% |
| Cn1c(=O)n(CCOc2ccc(Cl)cc2Cl)c2ccccc21 | -2.26% |
| CC(C)CNC(=O)CSc1ccc(Cl)cc1 | -3.84% |
| CCOC(=O)c1ccc(-n2ccnc2)c(NC(=O)c2cccc(Br)c2)c1 | -42.1% |
| CCOc1ccc(N2C(=O)CSC23CCCCC3)cc1 | -3.56% |
| FC(F)(F)c1nc(SCc2ccc(Cl)cc2Cl)n[nH]1 | -0.342% |
| Cc1ccc(C)c(C(=O)CN2C(=O)NC3(CCC(C)CC3)C2=O)c1 (stereo not drawn) | -18.3% |
